ClpP mod: qHTS Assay for Activators of ClpP; ATP-dependent Clp protease proteolytic subunit (Bacillus subtilis (strain 168)), P80244; purified B. subtilis ClpP, FRET peptide cleavage, 20 min; Potency, µM (titrated, usually from 57.5 µM), for inactives: at the highest dose activity change, negative = active; 1.9% of 340,000 active; active = well fitted falling curve with a large enough effect; inconclusive = small, poorly fitted or top-dose-only effect; inactive = no such curve, though single readings can be large or run the other way; also: the source files actives as falling curves though it sought activators and does not explain the sign; nearly all actives have a fitted effect of over 65% in size
Target sequence (P80244 whole entry, looked up): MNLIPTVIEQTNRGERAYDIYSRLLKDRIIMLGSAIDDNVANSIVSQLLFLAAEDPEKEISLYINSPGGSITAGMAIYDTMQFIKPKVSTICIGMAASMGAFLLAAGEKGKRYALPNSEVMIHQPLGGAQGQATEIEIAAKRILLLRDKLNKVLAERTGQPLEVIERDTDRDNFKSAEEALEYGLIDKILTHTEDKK
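ClpP 10 microg/mL final, pH 8 Tris/KCl buffer with BSA, glycerol, Tween-20; compound pinned in; FRET-FV substrate; RT 20 min; Ex320/Em430; ΔFRET vs ADEP 5.8 microM, DMSO, no enzyme.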
USP2a block: qHTS Assay for Inhibitors of Ubiquitin-specific Protease USP2a Using CHOP2 as the Reporter. USP2 core, Ub-CHOP2 coupled fluorogenic reporter, 485/531. 0.01% of 330,000 active. Ubiquitin carboxyl-terminal hydrolase 2 (Homo sapiens), O75604. Potency, µM (series often up to 38.3 µM), for the others: at the top dose activity change, negative = inhibition, usual class: inhibitors;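 also: plate controls were DMSO wells for no effect and full inhibition by NEM control for full effect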
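USP2 core (10nM final) preincubated 30min RT with compound in 20mM Tris-HCl pH 8.0, 2mM CaCl2, 2mM beta-mercaptoethanol, 0.05% CHAPS; 25nM Ub-CHOP2 plus 25nM reporter substrate added, fluorescence (Ex485/Em531) read after 60min.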
Mm-Cpn inhibitor: Inhibitors of TCP-1 ring complex (TRiC) of Methanococcus maripaludis (MmCpn): qHTS. Chaperonin Mm-Cpn (Methanococcus maripaludis). purified Mm-Cpn ATPase, ADP Transcreener TR-FRET. Potency, µM (series often up to 76.9 µM), for the others: top-dose activity, negative = inhibition, usual class: inhibitors. 0.031% of 330,000 active; also: % is scaled to controls: 0 for no effect and ±100 for the full control effect; nearly all actives have a fitted effect of over 80% in size
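25 nM Mm-CPN + cpd, 10 min 37°C; + 10 uM ATP, 30 min 37°C; buffer 30 mM Tris pH 7.4, 100 mM KCl, 5 mM MgCl2, 1 mM DTT; Transcreener ADP HTRF detection 30 min RT.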
Integrin act MD: qHTS for Activators of Integrin-Mediated Alleviation for Muscular Dystrophy | alpha7betagal myoblasts, beta-gal FDG fluorescence, 48 h | Potency, µM (highest dose often 38.3 µM), for inactives: at the top dose activation, actives largely listed as activators | 0.064% of 350,000 active | AID 624291, 2012;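 also: 100% = response of the positive control SU9516; nearly all actives have a fitted effect of over 60% in size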
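alpha7betagal+/- myoblasts (passage 13, 250/well) treated 48 h at 37C with compounds at 1:260 dilution of DMSO stock. Lysed, then beta-galactosidase activity read as FDG fluorescence (ex 480/em 540) after 30 min, with pre-read for autofluorescence.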
p53 reactivation: qHTS assay for re-activators of p53 using a Luc reporter. H1299 p53-A138V BP100-luciferase reporter, luminescence, 24 h. Potency, µM (doses to about 92.2 µM), without a hit: at the highest dose activity change, positive = activation, most hits filed as activators. 0.063% of 320,000 active; also: % of control where 0% means no effect; nearly all actives have a fitted effect of over 45% in size
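H1299 (p53-null), stable ts p53-A138V + BP100-Luc; 1000 cells/well, Opti-MEM/10% FBS; cpd 4 pt, 1:5; 24 h, 37 deg C, 5% CO2; detection reagent 10 min RT; luminescence.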
Eya2 phos inh: qHTS Assay for Inhibitors of the Phosphatase Activity of Eya2; Protein phosphatase EYA2 (Homo sapiens), O00167; recombinant Eya2, OMFP fluorescence dephosphorylation (OMFP is methylfluorescein phosphate); Potency, µM (highest dose often 76.9 µM), inactives show top-dose activity, negative = inhibition, actives largely listed as inhibitors; 0.006% of 330,000 active; AID 488837, 2010; also: % is scaled to controls: 0 for no effect and ±100 for the full control effect
Target sequence (O00167 whole entry, looked up): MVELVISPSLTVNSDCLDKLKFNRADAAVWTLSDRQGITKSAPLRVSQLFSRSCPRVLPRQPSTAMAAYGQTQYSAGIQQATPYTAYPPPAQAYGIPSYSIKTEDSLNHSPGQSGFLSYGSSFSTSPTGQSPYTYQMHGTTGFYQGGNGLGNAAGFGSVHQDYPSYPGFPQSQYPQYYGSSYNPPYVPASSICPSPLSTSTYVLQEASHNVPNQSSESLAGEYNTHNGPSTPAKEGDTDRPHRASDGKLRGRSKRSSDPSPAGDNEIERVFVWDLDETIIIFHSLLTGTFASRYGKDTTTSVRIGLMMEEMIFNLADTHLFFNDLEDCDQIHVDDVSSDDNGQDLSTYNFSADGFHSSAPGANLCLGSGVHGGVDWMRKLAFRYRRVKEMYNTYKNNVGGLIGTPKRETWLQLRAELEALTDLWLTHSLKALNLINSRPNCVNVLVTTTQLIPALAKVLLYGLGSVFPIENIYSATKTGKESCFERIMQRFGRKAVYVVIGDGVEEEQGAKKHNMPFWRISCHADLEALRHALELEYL
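Eya2 (0.2 uM) preincubated 10 min at ambient with compound, then OMFP substrate added at 50 uM; 10 min reaction in 50 mM HEPES pH 7.5, 50 mM NaCl, 5 uM MgCl2, 0.05% BSA, 1 mM DTT. Fluorescence read at Ex 485/Em 525 nm.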
* = called active by the depositor; ? = inconclusive; · = no result given; ! = repeats disagree; [ ] = remark or other dose. The sample as a whole holds a higher share of hits than the screen did. Unless noted, calls follow the shape of the dose curve; as a rule, active = well fitted curve in the direction sought with a large enough effect; inconclusive = small, poorly fitted or top-dose-only effect, or another doubt; inactive = no such curve, though single readings can be large; an effect the other way counts as inactive or inconclusive. Potency is read from the fitted curve at half-maximal effect.

SMILES	ClpP mod	USP2a block	Mm-Cpn inhibitor	Integrin act MD	p53 reactivation	Eya2 phos inh
COC(=O)COc1ccc(C)cc1-n1nc2ccccc2n1	·	-1%	0%	11%	1%	2%
Cc1c(Br)cc(C(=O)NCCCN2CCOCC2)c(C)c1C	16µM*	0%	0%	19%	-1%	-25%
CCC(C)NC(=O)c1c(N)n(/N=C/c2cccnc2)c2nc3ccccc3nc12 (centres undefined)	25µM*	2%	-2%	14%[7.66 µM]	1%	-2%
C=CCn1c(SCC(=O)NC2CCCC2)nnc1-c1ccncc1	25µM*	-2%	1%	10%	-4%	1%
CC(C)c1ccc(Nc2nc(Nc3ccc(Cl)cc3)nc(N3CCOCC3)n2)cc1	3%	·	·	·	·	·
O=C(NCc1ccccc1)Nc1cccn(Cc2ccccc2F)c1=O	20µM*	3%	-3%	-4%	16%	2%
CCN1CCN(c2oc(-c3ccco3)nc2C#N)CC1	-5%	1%	-4%	1%	-2%	-24%
CN(C)N=Nc1ccc(/C=C2\C=Cc3ccccc32)cc1	1%	·	·	·	·	·
COc1ccccc1NC(=O)C1=C(C)Nc2nc(SCc3ccccc3)nn2C1c1cccnc1 (centres undefined)	-5%	·	·	·	·	·
CCC(=O)Nc1ccccc1-c1nc2ccccc2n(CC(=O)c2ccc(C)cc2)c1=O	0%	·	·	·	·	·
CC(C)CCNC(=O)[C@@H](c1ccccc1)N1Cc2ccccc2C1=O	-4%	·	·	·	·	·
COc1ccc(-c2cc(C(F)F)n3ncc(C(=O)NCC4CCCO4)c3n2)cc1 (centres undefined)	22µM*	0%	-1%	24%	0%	-22%
COc1cccc(C(O)c2nc(/C=C/c3ccc(C(F)(F)F)cc3)cs2)c1 (centres undefined)	28µM*	·	·	·	·	·
CCCCCCC(=O)Nc1cc2c(C)cc(=O)oc2cc1C	-2%	1%	-2%	27%	9%	-8%
COc1cccc(CN(C)C(=O)c2cc(-c3cccs3)nc3ccccc23)c1	32µM*	1%	0%	0%	-9%	4%
COc1ccccc1CCNC(=O)C(=O)NCC(c1ccco1)S(=O)(=O)c1ccc(F)cc1 (centres undefined)	1%	·	·	·	·	·
Cc1cc(C)n(-c2nc3cc(Cl)c(Cl)cc3nc2Nc2ccc(F)cc2C)n1	0%	·	·	·	·	·
CC1(C)Cc2nc3oc4c(N(CCO)Cc5ccccc5)ncnc4c3cc2CO1	14µM*	-1%	0%	4%	-14%	-13%
CCOc1ccccc1C(=O)Nc1cccc2ccc(C)nc12	32µM*	·	·	·	·	·
O=C(CNC(=O)C1CCCCC1)OCC(=O)c1ccc(-c2ccccc2)cc1	-8%	·	·	·	·	·
c1ccc(-c2cc3c(N4CCOCC4)ncnc3s2)cc1	28µM*	-5%	-10%	0%	-5%	-16%
CCCc1cc(=O)oc2cc(OCC(=O)NCc3ccccn3)ccc12	5%	6%	1%	-8%	8%	-1%
Clc1ccc(/C=C/c2ccncc2)cc1Cl	4%	·	·	·	·	·
Cc1cccc(CC(=O)Nc2cccc(-c3nc4cccnc4s3)c2)c1	20µM*	·	·	·	·	·
Cc1ccc(OCCn2cc(C=O)c3ccccc32)cc1	-1%	1%	1%	-10%	-2%	-5%
SMILES	ClpP mod	USP2a block	Mm-Cpn inhibitor	Integrin act MD	p53 reactivation	Eya2 phos inh
CCOc1ccc(NS(=O)(=O)c2ccc3[nH]c4c(c3c2)CCCCC4)cc1	-9%	·	·	·	·	·
Cc1onc(-c2ccccc2)c1C(=O)Nc1ccncc1	-3%	3%	2%	?	-11%	-10%
CSc1ccc(/C=C(/NC(=O)c2ccco2)C(=O)N2CCCCC2)cc1	1%	-2%	-1%	0%	-4%	5%
CC1=C(c2ccc(C)cc2)S(=O)(=O)N(Cc2ccc(C(=O)Nc3ccccc3C)cc2)C1=O	-3%	·	·	·	·	·
CCOc1ccc(CNC(=O)c2ccc(CS(=O)Cc3ccc(Cl)cc3)o2)cc1 (centres undefined)	1%	·	·	·	·	·
CC(=O)C1=C(C)NC(SCC(=O)Nc2nccs2)=C(C#N)C1c1ccccc1Cl (centres undefined)	28µM*	0%	1%	6%	-4%	-2%
CN(C)c1ccc(-c2nnc(-c3cccs3)o2)cc1	4%	2%	-4%	-11%	?	-1%
Cc1cccc(CS(=O)(=O)Cc2ccc(C(=O)NCCCN3CCCC3)o2)c1	0%	-3%	0%	-17%	0%	-7%
O=C(Nc1ccccc1F)c1ccc([N+](=O)[O-])s1	-7%	0%	-4%	13µM*	?	-19%
O=C(NCCCN1CCCC1=O)c1cccc(S(=O)(=O)N2CCN(c3ccccc3)CC2)c1	16µM*	0%	-1%	-12%	14%	17%
Cc1c(C)n(Cc2ccccc2)c2ccc(C(=O)NCC(C)c3ccccc3)cc12 (centres undefined)	20µM*	·	·	·	·	·
COCCCNc1nc2c(c(=O)n(Cc3ccc(OC)cc3)c(=O)n2C)n1C	-1%	1%	-2%	-9%	-2%	10%
CCN(CC)C(=O)c1sc2nc(N3CCOCC3)c3c(c2c1N)CCCC3	25µM*	0%	-1%	-9%	2%	0%
O=C(NN=C1CCCCCC1)c1cccs1	0%	1%	1%	16%	40µM*	11%
CCCCOc1ccc(S(=O)(=O)NCc2csc(-c3ccc(OC)cc3)n2)cc1	13µM*	·	·	·	·	·
CCOC(=O)c1ccc(NCc2nc3ccccc3n2C)cc1	-13%	0%	-1%	13%	?	-15%
CCOc1ccc(NC(=O)COC(=O)c2ccccc2OCc2ccccc2Br)cc1	-14%	·	·	·	·	·
